# Assay results reported in the supplement of paper PMC4466140.
# B1: unnamed (peptide)
# chain: FYHRPAPKPPVTKKV
# Molecular target: AgAbp1
# Assay: SPOT peptide array binding signal intensity (averaged, normalized) (arbitrary units (background-subtracted, floor 0; scale differs between SH3 domains)); higher = stronger binding of the SH3 domain to the peptide
# How it was run: (§1)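 Binding signal is given in arbitrary units that differ between domains and is the normalized, background-subtracted spot intensity averaged across replicates. Each GST-SH3 fusion from one of four yeast species was made in E. coli BL21(DE3), purified on glutathione Sepharose and incubated at 10 μg/ml overnight at 4°C on cellulose-bound synthetic 15-mer peptides in which cysteines were replaced by serines. Detection used anti-GST antibody, an HRP anti-mouse secondary and luminol, followed by imaging and Genespotter quantification.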
row,Binder,SPOT peptide array binding signal intensity
1,B1,250

# Molecular target: AgBbc1
# Assay: as above
# How it was run: as §1
row,Binder,SPOT peptide array binding signal intensity
1,B1,123

# Molecular target: AgBem1-D1
# Assay: as above
# How it was run: as §1
row,Binder,SPOT peptide array binding signal intensity
1,B1,68

# Molecular target: AgBzz1-D1
# Assay: as above
# How it was run: as §1
row,Binder,SPOT peptide array binding signal intensity
1,B1,89

# Molecular target: AgBzz1-D2
# Assay: as above
# How it was run: as §1
row,Binder,SPOT peptide array binding signal intensity
1,B1,65

# Molecular target: AgCyk3
# Assay: as above
# How it was run: as §1
row,Binder,SPOT peptide array binding signal intensity
1,B1,6

# Molecular target: AgFus1
# Assay: as above
# How it was run: as §1
row,Binder,SPOT peptide array binding signal intensity
1,B1,≤ 0

# Molecular target: AgHof1
# Assay: as above
# How it was run: as §1
row,Binder,SPOT peptide array binding signal intensity
1,B1,3

# Molecular target: AgHse1
# Assay: as above
# How it was run: as §1
row,Binder,SPOT peptide array binding signal intensity
1,B1,≤ 0

# Molecular target: AgLsb1
# Assay: as above
# How it was run: as §1
row,Binder,SPOT peptide array binding signal intensity
1,B1,138

# Molecular target: AgLsb4
# Assay: as above
# How it was run: as §1
row,Binder,SPOT peptide array binding signal intensity
1,B1,≤ 0

# Molecular target: AgMyo5
# Assay: as above
# How it was run: as §1
row,Binder,SPOT peptide array binding signal intensity
1,B1,38.8

# Molecular target: AgNbp2
# Assay: as above
# How it was run: as §1
row,Binder,SPOT peptide array binding signal intensity
1,B1,1040

# Molecular target: AgRvs167
# Assay: as above
# How it was run: as §1
row,Binder,SPOT peptide array binding signal intensity
1,B1,1.33

# Molecular target: AgSho1
# Assay: as above
# How it was run: as §1
row,Binder,SPOT peptide array binding signal intensity
1,B1,≤ 0

# Molecular target: AgSla1-D1-D2
# Assay: as above
# How it was run: as §1
row,Binder,SPOT peptide array binding signal intensity
1,B1,≤ 0

# Molecular target: AgSla1-D3
# Assay: as above
# How it was run: as §1
row,Binder,SPOT peptide array binding signal intensity
1,B1,6.5

# Molecular target: CaAbp1-D1
# Assay: as above
# How it was run: as §1
row,Binder,SPOT peptide array binding signal intensity
1,B1,281

# Molecular target: CaAbp1-D2
# Assay: as above
# How it was run: as §1
row,Binder,SPOT peptide array binding signal intensity
1,B1,269

# Molecular target: CaBbc1
# Assay: as above
# How it was run: as §1
row,Binder,SPOT peptide array binding signal intensity
1,B1,454

# Molecular target: CaBem1-D1
# Assay: as above
# How it was run: as §1
row,Binder,SPOT peptide array binding signal intensity
1,B1,364

# Molecular target: CaBzz1-D1
# Assay: as above
# How it was run: as §1
row,Binder,SPOT peptide array binding signal intensity
1,B1,2440

# Molecular target: CaBzz1-D2
# Assay: as above
# How it was run: as §1
row,Binder,SPOT peptide array binding signal intensity
1,B1,529

# Molecular target: CaCyk3
# Assay: as above
# How it was run: as §1
row,Binder,SPOT peptide array binding signal intensity
1,B1,10.5

# Molecular target: CaFus1
# Assay: as above
# How it was run: as §1
row,Binder,SPOT peptide array binding signal intensity
1,B1,≤ 0

# Molecular target: CaHof1
# Assay: as above
# How it was run: as §1
row,Binder,SPOT peptide array binding signal intensity
1,B1,≤ 0

# Molecular target: CaHse1
# Assay: as above
# How it was run: as §1
row,Binder,SPOT peptide array binding signal intensity
1,B1,≤ 0

# Molecular target: CaLsb1
# Assay: as above
# How it was run: as §1
row,Binder,SPOT peptide array binding signal intensity
1,B1,3

# Molecular target: CaLsb4
# Assay: as above
# How it was run: as §1
row,Binder,SPOT peptide array binding signal intensity
1,B1,≤ 0

# Molecular target: CaMyo5
# Assay: as above
# How it was run: as §1
row,Binder,SPOT peptide array binding signal intensity
1,B1,8

# Molecular target: CaNbp2
# Assay: as above
# How it was run: as §1
row,Binder,SPOT peptide array binding signal intensity
1,B1,843

# Molecular target: CaRvs167
# Assay: as above
# How it was run: as §1
row,Binder,SPOT peptide array binding signal intensity
1,B1,3

# Molecular target: CaRvs167-3
# Assay: as above
# How it was run: as §1
row,Binder,SPOT peptide array binding signal intensity
1,B1,≤ 0

# Molecular target: CaSho1
# Assay: as above
# How it was run: as §1
row,Binder,SPOT peptide array binding signal intensity
1,B1,≤ 0

# Molecular target: CaSla1-D1-D2
# Assay: as above
# How it was run: as §1
row,Binder,SPOT peptide array binding signal intensity
1,B1,105

# Molecular target: CaSla1-D3
# Assay: as above
# How it was run: as §1
row,Binder,SPOT peptide array binding signal intensity
1,B1,45.2

# Molecular target: ScAbp1
# Assay: as above
# How it was run: as §1
row,Binder,SPOT peptide array binding signal intensity
1,B1,87.5

# Molecular target: ScBbc1
# Assay: as above
# How it was run: as §1
row,Binder,SPOT peptide array binding signal intensity
1,B1,330

# Molecular target: ScBem1-D1
# Assay: as above
# How it was run: as §1
row,Binder,SPOT peptide array binding signal intensity
1,B1,4

# Molecular target: ScBzz1-D1
# Assay: as above
# How it was run: as §1
row,Binder,SPOT peptide array binding signal intensity
1,B1,678

# Molecular target: ScBzz1-D2
# Assay: as above
# How it was run: as §1
row,Binder,SPOT peptide array binding signal intensity
1,B1,39

# Molecular target: ScCyk3
# Assay: as above
# How it was run: as §1
row,Binder,SPOT peptide array binding signal intensity
1,B1,≤ 0

# Molecular target: ScFus1
# Assay: as above
# How it was run: as §1
row,Binder,SPOT peptide array binding signal intensity
1,B1,≤ 0

# Molecular target: ScHof1
# Assay: as above
# How it was run: as §1
row,Binder,SPOT peptide array binding signal intensity
1,B1,≤ 0

# Molecular target: ScHse1
# Assay: as above
# How it was run: as §1
row,Binder,SPOT peptide array binding signal intensity
1,B1,≤ 0

# Molecular target: ScLsb1
# Assay: as above
# How it was run: as §1
row,Binder,SPOT peptide array binding signal intensity
1,B1,32.5

# Molecular target: ScLsb2
# Assay: as above
# How it was run: as §1
row,Binder,SPOT peptide array binding signal intensity
1,B1,106

# Molecular target: ScLsb3
# Assay: as above
# How it was run: as §1
row,Binder,SPOT peptide array binding signal intensity
1,B1,53

# Molecular target: ScLsb4
# Assay: as above
# How it was run: as §1
row,Binder,SPOT peptide array binding signal intensity
1,B1,3

# Molecular target: ScMyo3
# Assay: as above
# How it was run: as §1
row,Binder,SPOT peptide array binding signal intensity
1,B1,284

# Molecular target: ScMyo5
# Assay: as above
# How it was run: as §1
row,Binder,SPOT peptide array binding signal intensity
1,B1,459

# Molecular target: ScNbp2
# Assay: as above
# How it was run: as §1
row,Binder,SPOT peptide array binding signal intensity
1,B1,1680

# Molecular target: ScPex13
# Assay: as above
# How it was run: as §1
row,Binder,SPOT peptide array binding signal intensity
1,B1,530

# Molecular target: ScRvs167
# Assay: as above
# How it was run: as §1
row,Binder,SPOT peptide array binding signal intensity
1,B1,12.8

# Molecular target: ScSho1
# Assay: as above
# How it was run: as §1
row,Binder,SPOT peptide array binding signal intensity
1,B1,12

# Molecular target: ScSla1-D1-D2
# Assay: as above
# How it was run: as §1
row,Binder,SPOT peptide array binding signal intensity
1,B1,238

# Molecular target: ScSla1-D3
# Assay: as above
# How it was run: as §1
row,Binder,SPOT peptide array binding signal intensity
1,B1,475

# Molecular target: SpAbp1-D1
# Assay: as above
# How it was run: as §1
row,Binder,SPOT peptide array binding signal intensity
1,B1,50.5

# Molecular target: SpBbc1
# Assay: as above
# How it was run: as §1
row,Binder,SPOT peptide array binding signal intensity
1,B1,19.2

# Molecular target: SpBzz1-D1
# Assay: as above
# How it was run: as §1
row,Binder,SPOT peptide array binding signal intensity
1,B1,647

# Molecular target: SpBzz1-D2
# Assay: as above
# How it was run: as §1
row,Binder,SPOT peptide array binding signal intensity
1,B1,2.5

# Molecular target: SpCyk3
# Assay: as above
# How it was run: as §1
row,Binder,SPOT peptide array binding signal intensity
1,B1,2

# Molecular target: SpHof1
# Assay: as above
# How it was run: as §1
row,Binder,SPOT peptide array binding signal intensity
1,B1,12.5

# Molecular target: SpHof1-2
# Assay: as above
# How it was run: as §1
row,Binder,SPOT peptide array binding signal intensity
1,B1,≤ 0

# Molecular target: SpHof1-3
# Assay: as above
# How it was run: as §1
row,Binder,SPOT peptide array binding signal intensity
1,B1,≤ 0

# Molecular target: SpHse1
# Assay: as above
# How it was run: as §1
row,Binder,SPOT peptide array binding signal intensity
1,B1,≤ 0

# Molecular target: SpLsb1
# Assay: as above
# How it was run: as §1
row,Binder,SPOT peptide array binding signal intensity
1,B1,8

# Molecular target: SpLsb4
# Assay: as above
# How it was run: as §1
row,Binder,SPOT peptide array binding signal intensity
1,B1,54

# Molecular target: SpMyo1
# Assay: as above
# How it was run: as §1
row,Binder,SPOT peptide array binding signal intensity
1,B1,132

# Molecular target: SpNbp2
# Assay: as above
# How it was run: as §1
row,Binder,SPOT peptide array binding signal intensity
1,B1,9

# Molecular target: SpPex13
# Assay: as above
# How it was run: as §1
row,Binder,SPOT peptide array binding signal intensity
1,B1,6

# Molecular target: SpRvs167
# Assay: as above
# How it was run: as §1
row,Binder,SPOT peptide array binding signal intensity
1,B1,9.33

# Molecular target: SpSla1-D1-D2
# Assay: as above
# How it was run: as §1
row,Binder,SPOT peptide array binding signal intensity
1,B1,≤ 0

# Molecular target: SpSla1-D3
# Assay: as above
# How it was run: as §1
row,Binder,SPOT peptide array binding signal intensity
1,B1,≤ 0
